PubChem BioAssay (EPA / NIEHS)
Inconclusive results are not listed. Calls of active or inactive are those of the source. Rule for the calls, unless noted: active = hit-call score of the fitted dose curve at least 0.9, where 1 is the maximum; inconclusive = response in the unintended direction; inactive = score below 0.9.

Tests used:
[1] = TOX21_p53_BLA_p2_viability: Viability Assessment in the Tox21 HCT-116 p53 Agonism Beta-lactamase Assay, Phase 2 (AID 2283591);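 note: compound exposure lasted 16 h at 37 °C; actives lower the ATP signal meaning cytotoxicity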
Outline: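 HCT116 p53-bla cells, 4000/well, dosed after 5 h plating (217-fold dilution of DMSO stocks) and incubated 16 h at 37C. Viability taken as cellular ATP by CellTiter-Glo luminescence after 30 min RT; signal loss marks cytotoxicity.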

[2] = target: Cellular tumor antigen p53 (Homo sapiens) (UniProt P04637); assay: TOX21_p53_BLA_p2_ratio: Tox21 HCT-116 p53 Agonism Beta-lactamase Assay, Ratio, Phase 2 (AID 2283592)
Sequence of Cellular tumor antigen p53 (Homo sapiens) (P04637 whole entry, looked up): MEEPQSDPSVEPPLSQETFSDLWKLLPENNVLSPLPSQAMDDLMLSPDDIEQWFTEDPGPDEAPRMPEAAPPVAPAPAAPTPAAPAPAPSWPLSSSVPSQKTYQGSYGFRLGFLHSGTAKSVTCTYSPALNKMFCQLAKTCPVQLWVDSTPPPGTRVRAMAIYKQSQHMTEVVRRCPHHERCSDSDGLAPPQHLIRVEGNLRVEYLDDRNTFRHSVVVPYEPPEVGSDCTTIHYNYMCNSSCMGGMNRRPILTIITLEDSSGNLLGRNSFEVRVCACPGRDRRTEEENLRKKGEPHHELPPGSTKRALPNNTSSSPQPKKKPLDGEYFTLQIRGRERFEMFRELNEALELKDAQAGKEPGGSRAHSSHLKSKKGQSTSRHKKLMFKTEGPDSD
Outline: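 HCT116 p53-bla; 4000 cells/well; 5 h pre-incubation; cpd in DMSO, 217-fold dilution; 16 h 37C/5% CO2; CCF4-AM 2 h RT; Ex 405, Em 460/530 ratio; DMSO = baseline; positive fitting direction.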

[3] = TOX21_p53_BLA_p3_viability: Viability Assessment in the Tox21 HCT-116 p53 Agonism Beta-lactamase Assay, Phase 3 (AID 2283593);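 note: cells exposed to compound for 16 h before reading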
Outline: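 HCT116 cells, 4000/well, dosed 5 h after plating by pin transfer (217-fold dilution from DMSO stock) and incubated 16 h at 37C, 5% CO2. Viability read as ATP luminescence with CellTiter-Glo after 30 min at room temperature.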

[4] = TOX21_p53_BLA_p5_viability: Viability Assessment in the Tox21 HCT-116 p53 Agonism Beta-lactamase Assay, Phase 5 (AID 2283600)
Outline: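 4000 cells/well; 5 h pre-incubation; DMSO compounds pin-transferred, 217-fold dilution; 16 h, 37C/5% CO2; CCF4-AM 2 h RT; CellTiter-Glo 30 min RT; luminescence.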

[5] = target: Cellular tumor antigen p53 (Homo sapiens) (UniProt P04637); assay: TOX21_p53_BLA_p3_ratio: Tox21 HCT-116 p53 Agonism Beta-lactamase Assay, Ratio, Phase 3 (AID 2283596)
Outline: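 HCT116 p53-bla cells (4000/well) given compound in DMSO (217-fold dilution) after 5 h, incubated 16 h at 37C. CCF4-AM substrate 2 h at room temperature; 460/530 nm emission ratio, gain fitted against DMSO.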

[6] = TOX21_p53_BLA_p4_viability: Viability Assessment in the Tox21 HCT-116 p53 Agonism Beta-lactamase Assay, Phase 4 (AID 2283597);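 note: hits lower the luminescence signal meaning cytotoxicity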
Outline: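 Cells plated, 5 h pre-incubation; DMSO compounds pinned (217-fold dilution); 16 h, 37C/5% CO2; CCF4-AM 2 h RT; CellTiter-Glo 30 min RT; luminescence read.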

[7] = target: Cellular tumor antigen p53 (Homo sapiens) (UniProt P04637); assay: TOX21_p53_BLA_p5_ratio: Tox21 HCT-116 p53 Agonism Beta-lactamase Assay, Ratio, Phase 5 (AID 2283599)
Outline: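 HCT-116 p53-bla cells (4000/well) plated 5 h, dosed with compound (217-fold DMSO dilution) for 16 h at 37 C; CCF4-AM substrate 2 h at room temperature. Activity is the 460/530 nm emission ratio (405 nm excitation), fitted in gain-of-signal direction versus DMSO.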

[8] = target: Cellular tumor antigen p53 (Homo sapiens) (UniProt P04637); assay: TOX21_p53_BLA_p4_ratio: Tox21 HCT-116 p53 Agonism Beta-lactamase Assay, Ratio, Phase 4 (AID 2283601)
Outline: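 HCT-116 p53 beta-lactamase reporter cells (4000/well) preincubated 5 h, then compound (217-fold dilution of DMSO stock) for 16 h at 37C. CCF4-AM substrate added 2 h at room temperature; 460/530 nm emission ratio fitted upward versus DMSO.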

[9] = CCTE_Harrill_HTTr_Viability_MCF7: CCTE's 6-hour Cell Viability Assessment for the High-Throughput Transcriptomics (HTTr) Platform, in MCF-7 cells cultured in DMEM + 10% fetal bovine serum, Harrill Lab (AID 2284010; active = hit-call score of the fitted dose curve at least 0.9, where 1 is the maximum; inactive = score below 0.9)
Outline: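 Viability measured through PI dye exclusion by high-content imaging at 6 h post-dosing.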

[10] = CCTE_Harrill_HTTr_Apoptosis_MCF7: CCTE's 6-hour Apoptosis Assessment for the High-Throughput Transcriptomics (HTTr) Platform, in MCF-7 cells cultured in DMEM + 10% fetal bovine serum, Harrill Lab (AID 2284011; active = hit-call score of the fitted dose curve at least 0.9, where 1 is the maximum; inactive = score below 0.9)
Outline: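 MCF-7 (DMEM + 10% FBS), 384-well; 8-pt dilution series, 6 h chemical exposure; caspase-3/7 activation via CellEvent Caspase 3/7 Green, HCI; bidirectional fit vs DMSO.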

Measured: outcome

Cc1nnc2n1-c1ccc(Cl)cc1C(c1ccccc1Cl)=NC2
inactive: [1] | [2] | [3] | [4]

CCC/C=C/C=C/C(=O)O[C@H]1/C(=C/C(=O)OC)C[C@H]2C[C@H]([C@@H](C)O)OC(=O)C[C@H](O)C[C@@H]3C[C@H](OC(C)=O)C(C)(C)[C@](O)(C[C@@H]4C/C(=C/C(=O)OC)C[C@H](/C=C/C(C)(C)[C@]1(O)O2)O4)O3
inactive: [1] | [2] | [5] | [6] | [7] | [8]

CC(=O)OC1(c2ccccc2)CCN(CCc2ccccc2)CC1
inactive: [1] | [2] | [3] | [6] | [8]

COC(C)(C)C
inactive: [1] | [2] | [5] | [6] | [7] | [4] | [8]

II
inactive: [1] | [2] | [3] | [7] | [8] | [9] | [10]

C=CC(=O)OC(C)(C)C
inactive: [1] | [2] | [5] | [6] | [7] | [4]

CCc1cc(OC)c(C[C@@H](C)N)cc1OC
inactive: [1] | [2] | [3] | [7] | [8]

O=C(O)c1cc(Cl)ccc1Cl
inactive: [1] | [2] | [5] | [6] | [7] | [4]

C=CC(=O)OCC(C)C
inactive: [1] | [2] | [3] | [7] | [4] | [8]

CCC(=O)O[C@](Cc1ccccc1)(c1ccccc1)[C@H](C)CN(C)C
inactive: [1] | [2] | [3] | [7] | [8]

NCc1cccnc1
inactive: [1] | [2] | [3] | [7] | [4] | [8]

ClC=C(Cl)Cl
inactive: [1] | [2] | [5] | [6] | [7] | [8]
